# Entries with a potency or affinity are not part of this list. Records with an inconclusive call do not appear. Calls of active or inactive are those of the source.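 The calls were made as follows: active = viability loss with half-maximal concentration at most twice the top valid dose, at 8, 24 and 48 hours; inconclusive = timepoint results disagree; inactive = inactive at all three timepoints.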
# Assay: SNB-75 astrocytoma cell viability loss, late-stage follow-up, mechanism study for HRAS target identification, CellTiter-Glo ATP luminescence, several timepoints, dry powder (AID 720624)
structure (smiles),measurement,value
Cc1onc(C(=O)N2CCN(C(c3ccncc3)c3ccncc3)CC2)c1[N+](=O)[O-],outcome,inactive

# — PubChem BioAssay AID720624 (Broad Institute, 2013)
